# Measured values taken from PubChem BioAssay AID1159580 (chemical genetic matrix, 2015).
# Out of some 5,500 compounds screened, about 2,000 (36%) were called active. Roughly 18% stayed inconclusive and do not appear here. This is one part of the list. A number with no mark means an inactive call. Cut-off read from the data, not from the text of the source: active = normalized growth mostly below about 0.91 (no sharp cut-off); inconclusive = no clear call, values can overlap the other calls; inactive = mostly above about 0.92.
# Assay: chemical genetic growth profiling, strain panel (AID 1159580);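 note: tested at 20 µM; growth read once vehicle control cultures reached saturation at 30 °C; 1 = growth at the plate median or of vehicle wells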
# Conditions: S. cerevisiae deletion strains, growth OD
smiles,measurement,setting,value
O=c1c2ccccc2oc2ccccc12,normalized growth,"locus YAL021C, strain ccr4, stronger effect = lower value",0.938
same,normalized growth,"locus YAL026C, strain drs2, stronger effect = lower value",0.912
same,normalized growth,"locus YAL030W, strain snc1, stronger effect = lower value",0.948
same,normalized growth,"locus YBL061C, strain skt5, stronger effect = lower value",0.922
same,normalized growth,"locus YBR009C, strain hhf1, stronger effect = lower value",0.854 (active)
same,normalized growth,"locus YBR023C, strain chs3, stronger effect = lower value",0.916
same,normalized growth,"locus YBR171W, strain sec66, stronger effect = lower value",0.897
same,normalized growth,"locus YBR231C, strain swc5, stronger effect = lower value",0.858 (active)
same,normalized growth,"locus YBR279W, strain paf1, stronger effect = lower value",0.922 (active)
same,normalized growth,"locus YCL011C, strain gbp2, stronger effect = lower value",0.907 (active)
same,normalized growth,"locus YCL016C, strain dcc1, stronger effect = lower value",0.869 (active)
same,normalized growth,"locus YCL061C, strain MRC1, stronger effect = lower value",0.917 (active)
same,normalized growth,"locus YCL069W, strain vba3, stronger effect = lower value",0.961
same,normalized growth,"locus YCR088W, strain abp1, stronger effect = lower value",0.964
same,normalized growth,"locus YDL005C, strain med2, stronger effect = lower value",0.946
same,normalized growth,"locus YDL040C, strain nat1, stronger effect = lower value",0.946
same,normalized growth,"locus YDR001C, strain nth1, stronger effect = lower value",0.953
same,normalized growth,"locus YDR069C, strain doa4, stronger effect = lower value",0.927
same,normalized growth,"locus YDR137W, strain rgp1, stronger effect = lower value",0.794 (active)
same,normalized growth,"locus YDR159W, strain sac3, stronger effect = lower value",0.989
same,normalized growth,"locus YDR195W, strain ref2",1.33 [resistant] (active)
same,normalized growth,"locus YDR297W, strain sur2, stronger effect = lower value",0.945
same,normalized growth,"locus YDR334W, strain swr1, stronger effect = lower value",0.929
same,normalized growth,"locus YDR335W, strain msn5, stronger effect = lower value",0.946
same,normalized growth,"locus YDR392W, strain spt3, stronger effect = lower value",0.495 (active)
same,normalized growth,"locus YEL003W, strain gim4, stronger effect = lower value",0.906 (active)
same,normalized growth,"locus YEL037C, strain rad23, stronger effect = lower value",0.944
same,normalized growth,"locus YEL061C, strain CIN8 (second series), stronger effect = lower value",0.879 (active)
same,normalized growth,"locus YER015W, strain faa2, stronger effect = lower value",0.954
same,normalized growth,"locus YER016W, strain bim1, stronger effect = lower value",0.95
same,normalized growth,"locus YER111C, strain swi4, stronger effect = lower value",0.937
same,normalized growth,"locus YER155C, strain BEM2 (second series), stronger effect = lower value",0.386 (active)
same,normalized growth,"locus YFR010W, strain ubp6, stronger effect = lower value",0.915
same,normalized growth,"locus YGL167C, strain pmr1, stronger effect = lower value",0.931
same,normalized growth,"locus YGL173C, strain kem1, stronger effect = lower value",0.907
same,normalized growth,"locus YGL227W, strain vid30, stronger effect = lower value",0.95
same,normalized growth,"locus YGL240W, strain doc1, stronger effect = lower value",0.84 (active)
same,normalized growth,"locus YGL253W, strain hxk2, stronger effect = lower value",0.859 (active)
same,normalized growth,"locus YHR013C, strain ard1, stronger effect = lower value",0.738 (active)
same,normalized growth,"locus YHR027C, strain rpn1, stronger effect = lower value",0.944
same,normalized growth,"locus YHR030C, strain SLT2, stronger effect = lower value",0.813 (active)
same,normalized growth,"locus YHR079C, strain IRE1, stronger effect = lower value",0.822 (active)
same,normalized growth,"locus YHR142W, strain chs7, stronger effect = lower value",0.766 (active)
same,normalized growth,"locus YJL092W, strain hpr5, stronger effect = lower value",0.945
same,normalized growth,"locus YJL095W, strain BCK1 (second series), stronger effect = lower value",0.853 (active)
same,normalized growth,"locus YJL095W, strain BCK1, stronger effect = lower value",0.857 (active)
same,normalized growth,"locus YJL115W, strain asf1, stronger effect = lower value",0.953
same,normalized growth,"locus YJL129C, strain trk1, stronger effect = lower value",0.976
same,normalized growth,"locus YJL154C, strain vps35, stronger effect = lower value",0.964
same,normalized growth,"locus YJL164C, strain tpk1, stronger effect = lower value",0.891 (active)
same,normalized growth,"locus YJL166W, strain qcr8, stronger effect = lower value",0.879 (active)
same,normalized growth,"locus YJL187C, strain SWE1, stronger effect = lower value",0.935
same,normalized growth,"locus YJR066W, strain TOR1, stronger effect = lower value",0.8 (active)
same,normalized growth,"locus YKL160W, strain elf1, stronger effect = lower value",0.879 (active)
same,normalized growth,"locus YKR026C, strain gcn3, stronger effect = lower value",0.949
same,normalized growth,"locus YKR091W, strain srl3, stronger effect = lower value",0.956
same,normalized growth,"locus YLL001W, strain dnm1, stronger effect = lower value",0.884 (active)
same,normalized growth,"locus YLL026W, stronger effect = lower value",0.951
same,normalized growth,"locus YLL041C, strain sdh2, stronger effect = lower value",0.952
same,normalized growth,"locus YLR027C, strain aat2, stronger effect = lower value",0.932
same,normalized growth,"locus YLR113W, strain HOG1, stronger effect = lower value",0.941
same,normalized growth,"locus YLR221C, strain rsa3, stronger effect = lower value",0.87 (active)
same,normalized growth,"locus YLR258W, strain gsy2, stronger effect = lower value",0.916
same,normalized growth,"locus YLR262C, strain YPT6 (second series), stronger effect = lower value",0.769 (active)
same,normalized growth,"locus YLR320W, strain mms22, stronger effect = lower value",0.697 (active)
same,normalized growth,"locus YLR342W, strain FKS1, stronger effect = lower value",0.963
same,normalized growth,"locus YLR357W, strain rsc2, stronger effect = lower value",1.06
same,normalized growth,"locus YLR370C, strain arc18, stronger effect = lower value",0.952
same,normalized growth,"locus YLR384C, strain iki3, stronger effect = lower value",0.921
same,normalized growth,"locus YML120C, strain ndi1, stronger effect = lower value",0.915
same,normalized growth,"locus YMR058W, strain fet3, stronger effect = lower value",0.918
same,normalized growth,"locus YMR125W, strain sto1, stronger effect = lower value",0.918
same,normalized growth,"locus YMR129W, stronger effect = lower value",0.946
same,normalized growth,"locus YMR205C, strain PFK2, stronger effect = lower value",0.913
same,normalized growth,"locus YMR231W, strain pep5, stronger effect = lower value",0.947
same,normalized growth,"locus YNL071W, strain lat1, stronger effect = lower value",0.737 (active)
same,normalized growth,"locus YNL183C, strain NPR1, stronger effect = lower value",0.841
same,normalized growth,"locus YNL209W, strain ssb2, stronger effect = lower value",0.93
same,normalized growth,"locus YNL248C, strain rpa49, stronger effect = lower value",0.511 (active)
same,normalized growth,"locus YNL322C, strain KRE1 (second series), stronger effect = lower value",0.965
same,normalized growth,"locus YNR049C, strain mso1, stronger effect = lower value",0.961
same,normalized growth,"locus YOR001W, strain rrp6, stronger effect = lower value",0.88 (active)
same,normalized growth,"locus YOR070C, strain gyp1, stronger effect = lower value",0.934
same,normalized growth,"locus YOR080W, strain dia2, stronger effect = lower value",0.966
same,normalized growth,"locus YOR083W, strain WHI5, stronger effect = lower value",0.814 (active)
same,normalized growth,"locus YOR106W, strain vam3, stronger effect = lower value",0.88
same,normalized growth,"locus YOR231W, strain MKK1, stronger effect = lower value",0.836 (active)
same,normalized growth,"locus YOR265W, strain rbl2, stronger effect = lower value",0.936
same,normalized growth,"locus YOR270C, strain vph1, stronger effect = lower value",0.611 (active)
same,normalized growth,"locus YOR290C, strain snf2, stronger effect = lower value",0.792 (active)
same,normalized growth,"locus YPL051W, strain arl3, stronger effect = lower value",0.859 (active)
same,normalized growth,"locus YPL078C, strain atp4, stronger effect = lower value",0.842 (active)
same,normalized growth,"locus YPL106C, strain sse1, stronger effect = lower value",0.759 (active)
same,normalized growth,"locus YPL240C, strain hsp82, stronger effect = lower value",0.969
same,normalized growth,"locus YPL256C, strain CLN2, stronger effect = lower value",0.876
